An excerpt weighted towards active compounds, which were near 2.5% of everything screened.
Cruzain inh Det: inhibitors of Trypanosoma cruzi cruzain with detergent; Potency, µM, usual class: inhibitors; hit rate 0.43% among 200,000; AID 1478; P25779; purified cruzain, Z-FR-AMC fluorescence, 0.01% Triton; further: nearly all actives have a fitted effect of over 40% in size
Target sequence (P25779 123-467 limits assumed): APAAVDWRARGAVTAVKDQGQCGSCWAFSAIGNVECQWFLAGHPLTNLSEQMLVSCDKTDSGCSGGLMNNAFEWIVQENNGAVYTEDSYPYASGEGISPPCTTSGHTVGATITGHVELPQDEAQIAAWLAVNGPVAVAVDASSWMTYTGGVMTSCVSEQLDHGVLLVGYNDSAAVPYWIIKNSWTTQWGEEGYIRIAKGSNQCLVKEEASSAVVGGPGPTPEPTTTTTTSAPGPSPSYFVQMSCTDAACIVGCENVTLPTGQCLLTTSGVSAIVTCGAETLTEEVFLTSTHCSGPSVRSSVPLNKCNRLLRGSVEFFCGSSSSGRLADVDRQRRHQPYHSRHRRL
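Detergent-containing arm of a paired screen for aggregation-based inhibition: 0.01% Triton X-100 present. Cruzain at 1.5 nM cleaved 2 uM Z-FR-AMC at pH 5.5 with 5 mM DTT; AMC fluorescence gain over 60 s measured activity.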
Cruzain noTriton: blocks cruzain activity in detergent-free assay | purified cruzain, Z-FR-AMC fluorescence, no detergent | Potency, µM, actives largely listed as inhibitors | hit rate 2.3% among 200,000; further: nearly all actives have a fitted effect of over 40% in size
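Purified cruzain at 1.5 nM, pre-incubated 15 min with compound at room temperature in 100 mM sodium acetate pH 5.5, 5 mM DTT, 0.00005% Triton X-100. Reaction started with 2 uM Z-FR-AMC; AMC fluorescence increase over 60 s gives rate.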
A number is an active result; – = inactive; ? = inconclusive. The call rests on the fitted dose curve; in most records, active means well fitted curve in the direction sought with a large enough effect; inconclusive means small, poorly fitted or top-dose-only effect, or another doubt; inactive means no such curve, though single readings can be large; an effect the other way counts as inactive or inconclusive.

SMILES	Cruzain inh Det	Cruzain noTriton
CCCc1cc(=O)oc2c3c(ccc12)OCN(Cc1ccc(OC)cc1)C3	–	?
CCOC(=O)c1c(-c2ccc(C)cc2)csc1NC(=O)c1cc(-c2ccc(OC)cc2)on1	–	–
COc1cccc(NC(=O)CSc2ncnc3c2oc2ccccc23)c1	–	–
Cc1ccc(C(=O)NC(=S)NNS(=O)(=O)c2ccc(C)cc2)cc1	?	–
CCc1ccc(NC(=O)C2CCN(c3nnc(-n4c(C)ccc4C)s3)CC2)cc1	–	–
COc1cccc(N2CCN(C(=O)CN3C(=O)COc4ccc(S(=O)(=O)N5CCC(C)CC5)cc43)CC2)c1	–	?
Cc1cc(N)n2nc(-c3ccccc3)cc2n1	–	–
CCOc1ccc(S(=O)(=O)c2c(C(=O)c3ccc(C)cc3)cnc3cc4c(cc23)OCCO4)cc1	–	6.31µM
NC(=O)c1c(NC(=O)c2ccc(S(=O)(=O)N(CCCl)CCCl)cc2)sc2c1CCCCC2	–	4µM
O=C(c1ccc2c(c1)N(Cc1cccc(Cl)c1)C(=O)c1ccccc1S2(=O)=O)N1CCCCC1	–	–
Cc1ccc(C)c(CN2C(=O)c3ccccc3S(=O)c3ccc(C(=O)NCCc4ccc(Cl)cc4)cc32)c1 (centres undefined)	–	6.3µM
C=C(C)Cn1c(SCC#N)nc2ccccc2c1=O	–	–
COC(=O)C1CCN(c2csc3ccc(C)cc3c2=O)CC1	–	–
CC1CCc2c(sc(NC(=O)C3c4ccccc4Oc4ccccc43)c2C#N)C1 (centres undefined)	–	–
Cc1ccc(S(=O)(=O)n2ccc(-c3ccc(OCc4c(F)cccc4Cl)cc3)n2)cc1	–	32µM
Cc1ccc(NC(=O)C2CCN(C(=O)c3cnn(-c4ccccc4)c3-n3cccc3)CC2)cc1C	–	?
CCc1ccc(-n2nc3ccc(NC(=O)c4ccc5c(c4)OCO5)cc3n2)cc1	–	10µM
CCc1ccc(N2C(=O)NC(=O)/C(=C\c3cccn3CCOc3ccc(C(C)C)cc3)C2=O)cc1	–	10µM
COc1cc(OC)cc(C(=O)NC(=S)Nc2cc3oc4ccccc4c3cc2OC)c1	–	4µM
COc1cc(NC(=O)O[C@@H]2C(=O)c3cc(Br)ccc3O[C@H]2c2ccc3c(c2)OCO3)cc(OC)c1OC	–	–
C=CCC1(O)CCOc2ccccc21 (centres undefined)	–	–
CCOc1ccc(CCNC(=O)CSCc2nc(-c3cccc(C)c3)oc2C)cc1OCC	–	?
Cc1ccc(NS(=O)(=O)c2ccc(-c3cc(C)no3)cc2)c(Br)c1	–	–
CCNc1sc(C(=O)c2cccs2)c(N)c1-c1nc2ccccc2s1	–	7.9µM
CC(NC(=O)CSc1nc(-c2cccc(Cl)c2)nc2cc(=O)[nH]n12)c1nc2ccccc2n1C (centres undefined)	–	–
SMILES	Cruzain inh Det	Cruzain noTriton
CC[n+]1c(/C=C/C=C/N(C(C)=O)c2ccccc2)sc2ccccc21	–	20µM
O=S(=O)(c1ccc2nc(-c3ccco3)c(-c3ccco3)nc2c1)N1CCOCC1	22µM	–
Cc1nn(C(=O)c2cccc(F)c2)c(C)c1S(=O)(=O)N1CCCCCC1	–	–
COc1ccc(N/C=C\C(=O)c2ccc3c(c2)OCO3)cc1OC	–	–
CCOc1ccc(N2CC(=O)N(c3ccc(OCC)cc3)CC2=O)cc1	–	–
Cc1ccc(/C=C/C(=O)Nc2nc(-c3cccs3)ns2)cc1	–	?
CN1C(=O)C2(c3ccccc31)N(c1cccc(C(F)(F)F)c1)C(=O)CS2(=O)=O (centres undefined)	–	5µM
COc1ccc(CNC(=O)CCC(=O)N2CC3CCCN3c3ccccc32)cc1 (centres undefined)	–	–
COc1cc(NS(=O)(=O)c2ccc(NC(=O)C(C)Oc3ccc(Cl)cc3Cl)cc2)nc(OC)n1 (centres undefined)	–	–
CCCC(C)C(=O)Nc1nc(C)c(-c2csc(Nc3cc(OC)ccc3OC)n2)s1 (centres undefined)	–	?
CCN(CC)c1ccc(C2Nc3cccc4cccc(c34)N2)c(O)c1	–	12.6µM
CCOC(=O)c1c(C)n(Cc2ccco2)c2ccc(OC)cc12	–	–
CC1CCN(S(=O)(=O)c2ccc3c(c2)c(=O)c(C(=O)N2CCN(c4cccc(Cl)c4)CC2)cn3C)CC1	–	–
O=C(c1ccc2c(c1)N(Cc1cccc(Cl)c1)C(=O)c1ccccc1S2=O)N1CCN(c2cccc(C(F)(F)F)c2)CC1 (centres undefined)	–	25µM
CCOC(=O)N1CCN(C(=O)c2ccc3c(=O)n(CCC4=CCCCC4)c(=S)[nH]c3c2)CC1	–	?
Cc1cc(C)c(NC(=O)Cn2c(=O)nc(-c3ccccc3)c3cc(Cl)ccc32)c(C)c1	–	–
COCCNC(=O)c1ccc2c(c1)N(Cc1cc(C)ccc1C)C(=O)c1ccccc1S2=O (centres undefined)	–	?
O=C(/C=C/c1ccccc1)Nn1c(-c2cccs2)nc2ccccc2c1=O	–	?
O=C(c1ccc(N2C(=O)C3CC=C(Cl)CC3C2=O)cc1)N1CCCCC1 (centres undefined)	–	–
O=C(c1ccc2c(c1)N(Cc1cccc(Cl)c1)C(=O)c1ccccc1S2(=O)=O)N1CCN(c2cccc(C(F)(F)F)c2)CC1	–	5µM
COc1ccc(-c2nc3c(c(=O)[nH]c(=O)n3Cc3ccccc3)n2C)cc1	–	–
CC(=O)Nc1ccc(S(=O)(=O)NCc2cccn2Cc2cccc(C)c2)cc1	–	–
O=C(Nc1ccc(Cl)c(-c2nc3ccccc3o2)c1)c1ccc(-c2cccc([N+](=O)[O-])c2)o1	–	–
COc1ccc(Cl)cc1NC(=O)CSc1cn(CC(=O)N2CCCCC2)c2ccccc12	–	–
N#C/C(=C\c1ccc(-c2cc(Cl)ccc2Cl)o1)C(=O)Nc1ccccc1C(=O)O	–	–
SMILES	Cruzain inh Det	Cruzain noTriton
O=c1c(CCc2ccccc2)nc2cncnc2n1Cc1ccccc1	–	3.2µM
O=S(=O)(O)c1cc(N=Nc2cccc3ccccc23)c(O)c2ncccc12	3.5µM	–
CCN(CC)CCNC(=O)c1ccc(-n2c(-c3ccccc3)cc3c2CCCC3)cc1	–	–
O=c1c2ccccc2c2c(O)nc(-c3ccccc3)n2n1Cc1ccccc1	–	4µM
CCc1ccc(NC(=O)c2ccc3c(c2)N(Cc2ccc(C)cc2)CCS3)cc1	–	16µM
Cc1cc2oc(=O)cc(CSc3nnc(-c4cccs4)o3)c2cc1C(C)C	–	13µM
Cc1cc(C(=O)CSc2nn(-c3ccccc3)c(=S)s2)c(C)n1Cc1ccco1	–	25µM
COc1cccc(Nc2nc3cc(Cl)c(Cl)cc3nc2-n2nc(C)cc2C)c1	–	–
COc1ccc(/C=N/NC(=O)c2ccco2)cc1Cn1nc(C)cc1C	–	–
CCOc1ccc(C2=NNC(c3cccs3)=Nc3ccc(OC)cc32)cc1	–	?
Cc1ccccc1OCC(=O)Nc1ccc2c(c1)Cc1ccccc1-2	–	?
O=C(Cn1c2c(sc1=O)C1c3ccccc3OCC1CS2)Nc1ccc(Cl)c(Cl)c1 (centres undefined)	–	6.3µM
Cc1ccc(NS(=O)(=O)c2cccc(C(=O)O)c2)c(C)c1	–	–
Cc1cc(C(=O)CN2C(=O)NC(c3ccccc3)(c3ccccc3)C2=O)c(C)n1Cc1ccccc1	–	10µM
C=CCc1cccc2cc(-c3nc4ccc(C(=O)O)cc4[nH]3)c(=O)oc12	–	–
Cc1c(C(=O)Nc2ccc(F)c(C(F)(F)F)c2)sc2nc(-c3ccccc3)cn12	–	–
CCN1CC=C2C(C1)C(c1ccc(Cl)s1)C(C#N)=C(N)C2(C#N)C#N (centres undefined)	25.1µM	25.1µM
O=C1OCCN1C(=O)[C@H]1[C@H](c2ccc([N+](=O)[O-])cc2)C(c2ccccc2)=NN1c1ccccc1	–	?

Bioassay records (PubChem BioAssay)
